Laboratory results from PubChem BioAssay (NCATS).
Several values for one entry are separate records, joined by “and”; a condition that tells them apart may be missing. Identical values can stand only once. Records with an inconclusive call do not appear. Activity calls are given as the source filed them. Unless noted, calls follow the shape of the dose curve; as a rule, active = well fitted curve in the direction sought with a large enough effect; inconclusive = small, poorly fitted or top-dose-only effect, or another doubt; inactive = no such curve, though single readings can be large; an effect the other way counts as inactive or inconclusive.

Key:
[1] = qHTS assay for small molecule disruptors of the mitochondrial membrane potential - 5 hr assay (AID 651755; calls by dose curve; also: % is scaled to controls: 0 for no effect and ±100 for the full control effect; nearly all actives have a fitted effect of over 40% in size)
Summary of the method: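 Membrane-potential dye readout: red aggregate (540 ex/590 em) versus green monomer (490 ex/535 em) fluorescence after 30 min dye loading, following 5 hr compound exposure at 37C of overnight-plated HepG2 cells.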

[2] = molecular target: Tumor necrosis factor (Homo sapiens) (UniProt P01375); test: qHTS assay to identify small molecules that stimulate Tumor Necrosis Factor-alpha (TNF-alpha) secretion (AID 651757; active = well fitted curve in the direction sought with a large enough effect in the signal ratio; the % refers to the signal ratio; also: 0% is about no effect)
Summary of the method: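 Secreted TNF-alpha quantified by TR-FRET sandwich of two labeled anti-TNF-alpha antibodies, incubated 3 hr at room temperature. Preceded by 17 hr, 37 C compound treatment of THP-1 cells at 3000 cells/well.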

[3] = qHTS assay to identify small molecules that stimulate interleukin-8 (IL-8) secretion (AID 651758; active = well fitted activation curve with a large enough effect in the signal ratio; the % refers to the signal ratio; also: 0% is about no effect)
Summary of the method: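 Secreted IL-8 measured homogeneously by TR-FRET (two labelled anti-IL-8 antibodies, 1-3 h at room temperature) after a 16 h, 37 C compound treatment of THP-1 cells at 2000 cells/well.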

[4] = qHTS assay for environmental chemicals that activate the Aryl hydrocarbon Receptor (AhR) signaling pathway (AID 651777); settings: 1A2-DRE human hepatoma cells, luciferase, 24 h; activation: stronger effect = higher value; also: % of control where 0% means no effect; nearly all actives have a fitted effect of over 15% in size
Summary of the method: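 Measured luciferase activity, read 30 min after One-Glo addition at room temperature, from human hepatoma cells bearing a dioxin response element–CYP1A2 promoter reporter and exposed to compound for 24 hr at 37 C.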

[5] = molecular target: Peroxisome proliferator-activated receptor alpha (Homo sapiens) (UniProt Q07869); test: qHTS assay for small molecule agonists of the peroxisome proliferator-activated receptor alpha (PPARalpha) signaling pathway (AID 651778); settings: PathHunter PPARalpha complementation, chemiluminescence, 6 h; stronger effect = higher value; also: % of control where 0% means no effect
Summary of the method: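 Chemiluminescence from complemented enzyme reported PPARalpha activation in cells after 6 hr of compound treatment at 37 C. The detection reagent was incubated for 60 min at room temperature, and compounds were scored as agonists.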

[6] = molecular target: Nuclear receptor ROR-gamma (Homo sapiens) (UniProt P51449); test: qHTS assay for small molecule antagonists of the retinoid-related orphan receptor gamma (ROR-gamma) signaling pathway (AID 651802);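 also: CHO cells with doxycycline-induced ROR-gamma expression; luciferase reporter luminescence driven by ROR response element; series mostly up to about 92 µM; % is scaled to controls: 0 for no effect and ±100 for the full control effect; nearly all actives have a fitted effect of over 60% in size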
Summary of the method: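 Luminescence (One-Glo, 30 min RT) measured 16 h after compound addition and doxycycline induction at 37C. Reporter: RORE-luciferase under TET-inducible ROR-gamma in CHO cells.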

[7] = qHTS assay for small molecule agonists of the antioxidant response element (ARE) signaling pathway measured by Nrf2-dependant transcriptional activity (AID 720636; active = well fitted curve in the direction sought with a large enough effect in the repeat runs; an effect the other way counts as inactive or inconclusive;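 also: HepG2 cells with an ARE-driven luciferase reporter; % of control where 0% means no effect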)
Summary of the method: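 In HepG2 cells engineered with an Nrf2-responsive luciferase gene, ARE induction was quantified as luminescence after 16 hr compound treatment at 37 C.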

[8] = qHTS assay for small molecule agonists of the antioxidant response element (ARE) signaling pathway measured by Nrf2-dependant transcriptional activity - cell viability counter screen (AID 720653; active = well fitted curve in the direction sought with a large enough effect in the repeat runs; an effect the other way counts as inactive or inconclusive; also: % is scaled to controls: 0 for no effect and ±100 for the full control effect); settings: ARE-bla HepG2 viability, CellTiter-Glo ATP luminescence, 16 h; stronger effect = lower value
Summary of the method: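 Cytotoxicity counter screen: intracellular ATP quantified by CellTiter-Glo luminescence in the same ARE-bla HepG2 plates, after 16 h compound exposure and a 2 h beta-lactamase substrate step.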

[9] = qHTS assay for cell viability of HEK293 cells (AID 743288); settings: ATP luminescence (CellTiter-Glo), 18 h, stronger effect = lower value; also: % is scaled to controls: 0 for no effect and ±100 for the full control effect; nearly all actives have a fitted effect of over 50% in size
Summary of the method: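 Viable-cell counts were inferred from luciferase-based ATP content in HEK293 cells seeded at 2,000/well, pre-incubated ≥5 h, then dosed with DMSO-solubilised compounds for 18 h at 37 C.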

[10] = qHTS assay for small molecule antagonists of the retinoid-related orphan receptor gamma (ROR-gamma) signaling pathway - cell viability counter screen (AID 720652; active = well fitted curve in the direction sought with a large enough effect in the repeat runs; an effect the other way counts as inactive or inconclusive;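 also: CHO reporter cells with doxycycline-induced ROR-gamma expression; series mostly up to about 92 µM; compound exposure lasted 16 hr before ATP read; % is scaled to controls: 0 for no effect and ±100 for the full control effect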)
Summary of the method: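 Cytotoxicity counter screen: intracellular ATP (CellTiter-Glo luminescence) measured in the doxycycline-induced CHO RORE-luciferase reporter line after 16 hr compound exposure at 37 C, 5% CO2.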

Sequence of Nuclear receptor ROR-gamma (Homo sapiens) (P51449 whole entry, looked up): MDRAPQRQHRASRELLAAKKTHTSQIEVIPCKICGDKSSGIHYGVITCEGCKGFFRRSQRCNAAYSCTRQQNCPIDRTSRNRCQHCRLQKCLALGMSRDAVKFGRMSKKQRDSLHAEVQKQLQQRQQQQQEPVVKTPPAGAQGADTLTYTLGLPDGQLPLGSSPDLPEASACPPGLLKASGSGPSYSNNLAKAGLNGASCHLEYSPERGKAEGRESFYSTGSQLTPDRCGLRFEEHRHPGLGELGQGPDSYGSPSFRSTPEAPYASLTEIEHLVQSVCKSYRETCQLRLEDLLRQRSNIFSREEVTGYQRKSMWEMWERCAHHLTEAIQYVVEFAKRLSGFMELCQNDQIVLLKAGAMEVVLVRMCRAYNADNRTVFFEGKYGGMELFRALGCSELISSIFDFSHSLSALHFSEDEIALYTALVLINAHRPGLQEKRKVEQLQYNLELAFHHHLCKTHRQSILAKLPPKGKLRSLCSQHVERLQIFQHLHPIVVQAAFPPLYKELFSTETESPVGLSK
Sequence of Tumor necrosis factor (Homo sapiens) (P01375 whole entry, looked up): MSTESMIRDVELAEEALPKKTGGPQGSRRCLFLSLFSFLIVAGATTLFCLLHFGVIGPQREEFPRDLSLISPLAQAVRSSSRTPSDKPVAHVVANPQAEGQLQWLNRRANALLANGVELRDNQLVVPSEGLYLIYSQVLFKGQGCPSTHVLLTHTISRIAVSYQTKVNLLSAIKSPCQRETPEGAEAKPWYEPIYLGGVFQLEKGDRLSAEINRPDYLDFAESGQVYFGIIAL
Sequence of Peroxisome proliferator-activated receptor alpha (Homo sapiens) (Q07869 whole entry, looked up): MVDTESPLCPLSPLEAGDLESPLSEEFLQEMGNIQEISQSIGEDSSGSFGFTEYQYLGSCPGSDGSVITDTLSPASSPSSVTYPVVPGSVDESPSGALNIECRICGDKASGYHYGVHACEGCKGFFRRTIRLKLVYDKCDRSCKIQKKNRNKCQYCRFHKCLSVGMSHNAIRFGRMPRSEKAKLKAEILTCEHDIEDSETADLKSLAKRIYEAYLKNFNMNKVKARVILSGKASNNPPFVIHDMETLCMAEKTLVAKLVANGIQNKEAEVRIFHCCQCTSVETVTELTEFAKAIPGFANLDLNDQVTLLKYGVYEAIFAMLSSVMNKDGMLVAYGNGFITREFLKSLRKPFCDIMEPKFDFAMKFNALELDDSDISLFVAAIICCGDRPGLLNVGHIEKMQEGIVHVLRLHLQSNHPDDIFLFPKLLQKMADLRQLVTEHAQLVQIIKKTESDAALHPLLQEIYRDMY

CC(C)Cc1nccs1
inactive: Potency [1] | Potency [2] | Potency [3] | activation [4] 1% | max response [5] -1.04% | Potency [6] | outcome [7] | max response [8] 25.9% | max response [9] -11.2%

CCCCCCCCC
inactive: Potency [1] | Potency [2] | Potency [3] | activation [4] 0.0249% | max response [5] -0.317% | Potency [6] | outcome [7] | max response [8] 3.15% | max response [9] 9.61%

Oc1c(Cl)ccc(Cl)c1Cl
inactive: Potency [1] | Potency [2] | Potency [3] | activation [4] -0.586% | max response [5] 6.63% | outcome [7] | Potency [10] | max response [8] 0.617% | max response [9] 4.44%

Cc1cc(C)c(N)cc1C
inactive: Potency [1] | Potency [2] | Potency [3] | activation [4] 1.62% | max response [5] -4.75% | outcome [7] | Potency [10] | max response [8] 7.8% | max response [9] -5.87%

CCCCC(CC)CO (stereo not given)
inactive: Potency [1] | Potency [2] | Potency [3] | activation [4] -0.248% | max response [5] -2.86% | Potency [6] | outcome [7] | max response [8] 7.9% | max response [9] -2.63%

Cc1ccc(S(=O)(=O)NC2CCCCC2)cc1
inactive: Potency [1] | Potency [2] | Potency [3] | activation [4] -0.456% | max response [5] -1.4% | outcome [7] | max response [8] 1.13% | max response [9] -5.72%

C1CCCC1
inactive: Potency [1] | Potency [2] | Potency [3] | max response [5] 5.92% | Potency [6] | outcome [7] | Potency [10] | max response [8] -4.11% | max response [9] 0.668%

O=Cc1ccc(CO)o1
inactive: Potency [1] | Potency [2] | Potency [3] | activation [4] -1.71% | max response [5] -3.35% | Potency [6] | outcome [7] | max response [8] -0.711% | max response [9] 6.14%

c1ccc(Oc2ccccc2)cc1
inactive: Potency [1] | Potency [2] | Potency [3] | activation [4] -0.267% and -0.51% | max response [5] -7.64% and 0.0496% | Potency [6] | outcome [7] | max response [8] 5.45% and -9.72% | max response [9] -1.32% and 1.9%

Cc1ccc2cccnc2c1
inactive: Potency [1] | Potency [2] | Potency [3] | activation [4] 0.306% | Potency [6] | outcome [7] | Potency [10] | max response [8] 0.459% | max response [9] 6.13%

O=C(O)c1cc(Cl)cc(Cl)c1
inactive: Potency [1] | Potency [2] | Potency [3] | activation [4] 0.13% | max response [5] -2.98% | outcome [7] | Potency [10] | max response [9] 9.31%

CCOCC(=O)O
inactive: Potency [1] | Potency [2] | Potency [3] | activation [4] -0.35% | Potency [6] | outcome [7] | Potency [10] | max response [8] 1.2% | max response [9] -0.256%

CCCCC=O
inactive: Potency [1] | Potency [2] | Potency [3] | max response [5] -1.36% | Potency [6] | outcome [7] | Potency [10] | max response [8] -1.82% | max response [9] -6.95%

O=C(O)c1ccc(C(=O)O)cc1
inactive: Potency [1] | Potency [2] | Potency [3] | activation [4] -0.394% and -1.3% | max response [5] -2.31% and 0.244% | Potency [6] | outcome [7] | max response [8] -2.71% and -15.5% | max response [9] 8.37% and 1.4%

O=Cc1ccc(Cl)cc1
inactive: Potency [1] | Potency [2] | Potency [3] | max response [5] -4.56% | Potency [6] | outcome [7] | Potency [10] | max response [8] 7.47% | max response [9] -6.94%

C=C(C)C1CC=C(C)C(OC(C)=O)C1 (stereo not given)
inactive: Potency [1] | Potency [2] | Potency [3] | activation [4] 0.261% | Potency [6] | outcome [7] | Potency [10] | max response [8] 1.71% | max response [9] 1.89%

O=C1OC(=O)c2c(Br)c(Br)c(Br)c(Br)c21
inactive: Potency [1] | Potency [2] | Potency [3] | activation [4] -1.58% and 0.554% | outcome [7] | Potency [10] | max response [8] -8.33% and -1.37% | max response [9] 2.2% and -6.24%

COC(=O)CC#N
inactive: Potency [1] | Potency [2] | Potency [3] | activation [4] -0.763% | Potency [6] | outcome [7] | Potency [10] | max response [8] -4.65% | max response [9] 6.11%

Cc1cccc(C)c1
inactive: Potency [1] | Potency [2] | Potency [3] | activation [4] 0.25% | max response [5] 1.06% | outcome [7] | Potency [10] | max response [8] 7.38% | max response [9] 7.2%

NC(=O)/N=N/C(N)=O
inactive: Potency [1] | Potency [2] | Potency [3] | activation [4] -0.307% | max response [5] -8.1% | Potency [6] | outcome [7] | max response [8] 19.2% | max response [9] 1.54%

Cc1ccc(C)c(O)c1
inactive: Potency [1] | Potency [2] | Potency [3] | activation [4] 0.145% | Potency [6] | outcome [7] | Potency [10] | max response [8] 0.808% | max response [9] 5.19%

O=Cc1cccc(Br)c1
inactive: Potency [1] | Potency [2] | Potency [3] | max response [5] -2.07% | Potency [6] | outcome [7] | Potency [10] | max response [8] 0.536% | max response [9] 1.54%
